Source: PubChem BioAssay
p53null 39C tox: p53 null cell cytotoxicity, nonpermissive temperature; Potency, µM (doses to about 46.1 µM), without a hit: top-dose activity, negative = cell killing, most hits filed as cytotoxic; AID 904; H1299 p53-null (neo) cells, 39C, ATPlite viability, 24 h; actives 0.97% (n = 55,000);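 also: 0% = DMSO only and -100% = full killing by 100 µM tamoxifen; nearly all actives have a fitted effect of over 50% in size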
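Following overnight plating at 37C (600 cells/well), H1299-neo or H1299-p53A138V cells are dosed up to 46 uM. Incubation lasts 24 hr at 39C before ATP detection.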
p53null 32C kill: selectivity test: cytotoxicity in p53 null cells, permissive temperature | H1299-neo p53 null cells, ATP luminescence, 24 h, 32C | Potency, µM (titrated, usually from 46.1 µM), without a hit: at the highest dose activity change, negative = cytotoxicity, hits mostly cytotoxic | actives 0.62% (n = 55,000);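 also: 0% = DMSO only and -100% = full killing by 100 µM tamoxifen; nearly all actives have a fitted effect of over 55% in size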
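Luminescent ATP readout gave cell viability of p53-null H1299-neo cells after a 24 h compound exposure at the permissive 32C. Titrations ran up to 46 uM, and AC50s were fitted with the standard Hill equation.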
PMP22 txn: modulates PMP22 transcription in S16 Schwann cells. S16 Pmp22-F2sN Schwann cells, FLuc/NLuc coincidence luminescence, 24 h. Potency, µM (doses to about 57.5 µM), inactives show top-dose activity change, negative = inhibition, actives largely listed as inhibitors. actives 2% (n = 43,000). AID 1508649; active = clear falling dose curves in both reporters; inconclusive = both reporters move, but less clearly or upward; inactive = either reporter flat; the % is the NLuc reporter signal
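S16 Schwann cells carrying FLuc/NLuc coincidence reporter in the Pmp22 3' UTR treated with compound 24 h at 37C; FLuc then NLuc luminescence read sequentially by dual-luciferase reagents.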
S16 F2sN tox: cytotoxicity in S16 Pmp22-F2sN Schwann cells; S16 Pmp22-F2sN Schwann cells viability, CellTiter-Glo, 24 h; Potency, µM (top dose mostly 57.5 µM), without a hit: at the top dose activity change, negative = cytotoxicity, most hits filed as cytotoxic; actives 0.48% (n = 43,000); AID 1508642; also: nearly all actives have a fitted effect of over 65% in size
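Viability was measured by CellTiter-Glo luminescence (15 min, room temperature). This followed 24 h at 37 °C of compound exposure (23 nL pin transfer) in S16 Pmp22-F2sN Schwann cells, 500-1,000 per well.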
pS6 MEF inh: inhibitors of mTORC1 signaling in Tsc2-/- p53-/- MEF cells; Tsc2-/- p53-/- MEF, phospho-rpS6 immunofluorescence/PI, 24 h; Potency, µM (doses to about 38.3 µM), for inactives: top-dose activity change, negative = inhibition, most hits filed as inhibitors; actives 0.78% (n = 44,000); AID 493208;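 also: plate controls were DMSO for no effect and rapamycin for full effect; nearly all actives have a fitted effect of over 50% in size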
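Tsc2-/-, p53-/- mouse embryonic fibroblasts (empty-vector line) exposed to compound 24 hrs at 37 C, fixed, immunostained for phospho-rpS6 and counterstained with propidium iodide. Acumen laser scanning gives % positive cells from Alexa 488/PI ratio, thresholded using 7.5 nM rapamycin; PI count gives viability.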
Starred values were filed as active, the others as inactive; ? = inconclusive; / = not tested or not shown; [ ] = dose if it differs, or a comment. Compounds with a hit are over-represented: about 3.2% of the library has one in this group of screens. Unless noted, calls follow the shape of the dose curve; as a rule, active = well fitted curve in the direction sought with a large enough effect; inconclusive = small, poorly fitted or top-dose-only effect, or another doubt; inactive = no such curve, though single readings can be large; an effect the other way counts as inactive or inconclusive. Unless noted, % is scaled to controls: 0 for no effect and ±100 for the full control effect; potency is read from the fitted curve at half-maximal effect.

SMILES | p53null 39C tox | p53null 32C kill | PMP22 txn | S16 F2sN tox | pS6 MEF inh
Cc1ccc(-c2c(C)n3c4c(=O)n(C)c(=O)n(C)c4nc3n2CCO)cc1 | -4% | -4% | 4.8µM* | ? | -29%
CCOC(=O)c1c(-c2cccc([N+](=O)[O-])c2)csc1NC(=O)CCCOc1ccccc1OC | 1% | -19% | / | / | /
COc1cc(C(=O)NC(c2ccccc2Cl)c2cc(Cl)c3cccnc3c2O)cc(OC)c1OC (configuration not stated) | -19% | ? | 4.4µM* | ? | -20%
CCc1cccc(NC(=O)c2oc3ccc4c(c3c2C)C(=O)CC(C)(C)O4)c1 | 5µM* | 5µM* | ? | -5% | ?
Cc1cccc(-n2cnc3cc(C(=O)NC4CCCCCC4)ccc32)c1 | 5% | 44% | ? | ? | 9.3µM*
O=C(CSc1nc2ccsc2c(=O)n1-c1ccc(Cl)cc1)NCc1ccc(Cl)cc1 | 15% | 1% | ? | 6% | -3%
CCC(C)Cn1c(/C=C/c2ccccc2)nc2ccccc21 (configuration not stated) | 10µM* | ? | ? | -21% | -22%
O=C(CSc1nc2c([nH]c3ccccc32)c(=O)n1-c1ccccc1)c1ccccc1 | 24% | 4% | -17% | 11% | -14%
Cc1nc(-c2ccc(S(=O)(=O)Nc3ccc(C)c(N(C)C)c3)cc2)co1 | 0% | 16% | ? | -15% | -7%
CC(C)c1ccc(C2NC(=O)c3c(sc4c3CCN(C)C4)N2)cc1 (configuration not stated) | 2% | -7% | ? | ? | 1%
CCOc1ccc2nc(N3CCN(C(=O)CS(=O)(=O)c4ccc(F)cc4)CC3)sc2c1 | ? | 10µM* | ? | ? | -8%
Cc1ccc(Cn2c(C(=O)O)c(CNC3CCCC3)c3ccc(C)cc32)cc1 | ? | -6% | 2% | ? | 5%
Clc1cccc(-n2ncc3c(NC4CCCCCC4)ncnc32)c1 | ? | -8% | ? | ? | -7%
CCOCc1cc(CN2CCN(c3cccc(Cl)c3)CC2)c(O)c2ncccc12 | ? | ? | 5.7µM* | ? | 12µM*
CC(C)(C)OC(=O)N1CCC(c2c(C(=O)NCCN3CCC(Cc4ccccc4)CC3)cnn2-c2cccc(Cl)c2)CC1 | -122% | 4% | ? | 25µM* | 15µM*
Cc1ccc(C)c(Nc2nc3nonc3nc2Nc2cccc(C)c2C)c1 | ? | 26% | ? | ? | -9%
CCOc1ccccc1N(CC)C(=O)c1cc2c(=O)n(CC)c3ccccc3c2s1 | ? | 31% | ? | 11% | -6%
Cc1ccccc1Oc1nc2ccccn2c(=O)c1/C=C(\C#N)c1nc2ccccc2[nH]1 | -13% | 2% | 20% | 5% | 9.3µM*
Oc1ccc(Nc2nc(-c3ccc(Cl)cc3)nc3ccccc23)cc1 | 16µM* | ? | ? | ? | ?
Cc1ccc(-c2nc3c(c(SCC(=O)N(C)c4ccccc4)n2)Cc2c(CO)cnc(C)c2O3)cc1 | -11% | 2% | ? | ? | 0%
Cc1cc(Nc2cccc(Cl)c2)nc2ccc(NC(=O)c3cncc(Br)c3)cc12 | 20µM* | -18% | ? | ? | -7%
Cc1nc2c(-c3ccc(F)cc3)c(C)nn2c(C)c1CCC(=O)N1CCN(c2ccccc2)CC1 | -3% | 1% | ? | -1% | -4%
CCN(c1ccccc1)S(=O)(=O)c1nnc(NC(=O)c2ccco2)s1 | 1µM* | ? | 24% | 1% | 6%
Cc1ccc(C(=O)Nc2onc3c2CCCC3)cc1 | 5µM* | 6.3µM* | -5% | -3% | -8%
COC(=O)c1ccc(C(=O)OC)c(NC(=O)Oc2ccccc2)c1 | / | -7% | / | / | /
CCNC(=O)C1CCN(c2nnc(C)c3c(C)n(-c4ccc(OC)cc4)nc23)CC1 | 10% | 2% | ? | -17% | -3%
CCOc1ccccc1NC(=O)Nc1ccc2nc(N3CCN(C)CC3)cc(C)c2c1 | 18µM* | ? | ? | ? | ?
Cc1ccc(NC(=O)c2cc3ccccn3n2)cc1F | ? | 13µM* | / | / | 0%
COc1cc(OC)cc(C(=O)Nc2ccc3c(c2)OCCO3)c1 | 6.3µM* | 7.9µM* | -5% | ? | 5%
COc1ccc(-c2nc3ccccc3o2)cc1NC(=O)C(C)Oc1ccc(Cl)cc1Cl (configuration not stated) | -18% | 1%[9.22 µM] | 14µM* | 0% | -17%
